Laboratory results from the OligoGym collection.

Molecular target: AKR1C4
Assay: pooled miR-30 sensor sort-seq; sequence = guide strand
Conditions: shRNA
Further: reference of the scale not given here.

| Sequence | sensor-assay potency score (higher = more potent) |
| --- | --- |
| TAGAACTTTCATATCCTCTGAT | 0.539 |
| TTCAGTGAGCTTTCCAAGGCTG | 0.323 |
| TATCCTCTGATGTCAACTGGAA | -0.803 |
| TAAGGATGACATTCTACCTGGT | 0.727 |
| TTTGGTGACCTCTACAGCTCTG | 0.239 |
| TGGATAATCAGGATGGTCCATA | -1.08 |
| TTGGTGACCTCTACAGCTCTGT | 0.122 |
| AACATATCGATAATTTCTGTTT | -1.09 |
| TTGCTAAGGCACAAAGAACTGG | -0.934 |
| AAAACCTGGATGTTCTCTCTGA | 0.359 |
| TTATTGTATAAATAAGCAGAAT | -1.48 |
| ATCATTTAGCTCTACACGCTGA | -0.425 |
| ATATCCTCTGATGTCAACTGGA | -0.353 |
| AATCCATGACAACATATCGATA | -1.75 |
| TTGTGTTTCTTTGCTAAGGCAC | -0.225 |
| TTCATCTTTTGGTAGTGGCGTC | -0.396 |
| TTTCATATCCTCTGATGTCAAC | -1.3 |
| TTCTGTTTAGACCATCTAGAAC | -1.64 |
| TACTTTTCCATTTTCATCTTTT | -0.351 |
| TTGGTAGTGGCGTCTCACCTGG | -0.771 |
| TAGACCATCTAGAACTTTCATA | -0.398 |
| TTTGTTTGTGTTTCTTTGCTAA | 0.179 |
